Screening results deposited in PubChem by National Center for Advancing Translational Sciences (NCATS).
FUS yeast rescue: qHTS for Suppressors of FUS Proteinopathy: Primary screen using FUS-linked yeast assay; AID 1347120, 2019; S. cerevisiae FUS-expressing, growth rescue, OD600, 24 h; Potency, µM (top dose mostly 76.6 µM), most hits filed as activators; hit rate 0.24% among 390,000;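 also: plate controls were DMSO vehicle for no effect and reference control for full effect; nearly all actives have a fitted effect of over 55% in size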
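Restored growth of FUS-toxic S. cerevisiae, read as 600 nm absorbance after 24 h at 30C in galactose medium (starting OD 0.005). Controls CP55940 and DMSO.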
aSyn yeast inh: qHTS of alpha-syn Inhibitors; AID 652106, 2013; hit rate 0.14% among 370,000; Potency, µM (top dose mostly 46.1 µM), for the others: top-dose growth rescue (activation), most hits filed as activators; Yeast expressing alpha-synuclein, growth rescue, BacTiter-Glo, 24 h; also: % of control where 0% means no effect; nearly all actives have a fitted effect of over 65% in size
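Readout is rescue of growth in alpha-synuclein-expressing yeast, so inhibitors of toxicity appear as activators. Growth after 24 hr at 30 deg C in galactose medium is quantified by luminescence.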
Abeta yeast res: qHTS for compounds that reverse cellular toxicity of Amyloid beta (A-beta) peptide in yeast: Primary Screen. yeast expressing A-beta42, growth rescue, OD600, 48 h; response scale: 0% DMSO, 100% iron-clioquinol control. Potency, µM (top dose mostly 46.1 µM), hits mostly activators. hit rate 0.063% among 410,000; also: nearly all actives have a fitted effect of over 55% in size
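Yeast A-beta toxicity model in growth medium with pinned compounds, 48 h at 30 C; growth read as absorbance at 600 nm. Normalized to FeCl3/clioquinol equimolar mix (positive) and DMSO (negative).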
TDP-43 yeast inh: qHTS of TDP-43 Inhibitors | hit rate 1.8% among 410,000 | TDP-43 expressing yeast growth rescue, BacTiter-Glo, 24 h | Potency, µM (doses to about 46.1 µM), for the others: at the top dose growth rescue (activation), most hits filed as activators; also: % of control where 0% means no effect; nearly all actives have a fitted effect of over 50% in size
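Yeast expressing TDP-43 (pregrown in raffinose, seeded at OD600=0.02 in galactose medium) exposed to compounds 24 hr at 30 deg C. Growth read by BacTiter-Glo luminescence; rescue of toxicity appears as increased signal.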
TSG101-PTAP inh: qHTS Assay for Iinhibitors of HIV-1 Budding by Blocking the Interaction of PTAP/TSG101; Potency, µM (series often up to 115 µM), for the others: top-dose activity change, negative = inhibition, most hits filed as inhibitors; Tumor susceptibility gene 101 protein (Homo sapiens), Q99816; 340,000 tested, under 10 active; Fluorescence polarization, FITC-PTAP peptide / Tsg101 binding; AID 493005, 2010; active = well fitted inhibition curve with a large enough effect in the main read-out, with a control signal flat, not every such curve was filed as active; inconclusive = small, poorly fitted or top-dose-only effect, or effect the other way, or a change in a side signal; inactive = no such curve, though single readings can be large or run the other way; also: % of control where 0% means no effect
Target sequence (Q99816 whole entry, looked up): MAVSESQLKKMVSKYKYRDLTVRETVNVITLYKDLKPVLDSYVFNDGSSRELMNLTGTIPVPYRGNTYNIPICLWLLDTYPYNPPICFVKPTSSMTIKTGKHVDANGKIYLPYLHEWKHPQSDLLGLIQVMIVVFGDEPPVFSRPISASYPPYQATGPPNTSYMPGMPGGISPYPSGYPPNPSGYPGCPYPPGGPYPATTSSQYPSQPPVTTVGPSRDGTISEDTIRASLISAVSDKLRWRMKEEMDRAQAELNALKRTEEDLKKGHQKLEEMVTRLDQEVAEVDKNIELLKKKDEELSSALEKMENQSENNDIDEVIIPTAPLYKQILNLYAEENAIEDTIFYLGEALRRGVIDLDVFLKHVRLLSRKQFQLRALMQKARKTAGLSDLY
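FP read-out: FITC-PTAP peptide, 50 nM final, binding Tsg101 binding domain, 10 uM final; 20 min, r.t.; 10 mM HEPES pH 7.5, 0.15 M NaCl, 0.01% Tween 20, 3 mM EDTA, 0.1 mM TCEP.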
An asterisk follows results filed as active; [ ] = another dose, or the depositor's remark. Rows were chosen to be rich in hits. Some 2.1% of all compounds tested hit in one or more screens of this group. Unless noted, calls follow the shape of the dose curve; as a rule, active = well fitted curve in the direction sought with a large enough effect; inconclusive = small, poorly fitted or top-dose-only effect, or another doubt; inactive = no such curve, though single readings can be large; an effect the other way counts as inactive or inconclusive. Potency is read from the fitted curve at half-maximal effect.

O=C(COC(=O)C1CCN(c2ccc(C(F)(F)F)cn2)CC1)NCc1ccccc1 was read as FUS yeast rescue inactive, aSyn yeast inh 0%, Abeta yeast res inactive, TDP-43 yeast inh 22µM* and TSG101-PTAP inh 0%.
COc1cc(NC(=O)c2ccccc2)c(C)cc1NC(=O)CSc1nnc(-c2ccccc2F)n1-c1ccc(C)cc1 was read as FUS yeast rescue 10µM*.
For COc1cc(OC)c(C2Nc3ccccc3-c3nnc(SCc4ccccc4)nc3O2)cc1OC (configuration not stated) the results were FUS yeast rescue inactive, Abeta yeast res inactive and TDP-43 yeast inh 30%.
For N#Cc1cc(N)ccc1Sc1ccc(Cl)cc1 the results were FUS yeast rescue inactive, aSyn yeast inh 18%, Abeta yeast res inactive[9.22 µM], TDP-43 yeast inh 16µM* and TSG101-PTAP inh -1%.
CC(=O)c1ccccc1OC(=O)c1ccc(-c2ccccc2)cc1 was read as FUS yeast rescue inactive, aSyn yeast inh -16%, Abeta yeast res inactive, TDP-43 yeast inh 25µM* and TSG101-PTAP inh -1%.
Screening CCOC(=O)[C@@]12CCCC=C1N(CCc1ccc(Cl)cc1)C(=O)[C@H]2CC(=O)NCc1cccs1 returned FUS yeast rescue inactive.
Screening CC(=O)/C=C\c1ccccc1OC(=O)c1cc2ccccc2oc1=O returned FUS yeast rescue inactive, aSyn yeast inh 7%, Abeta yeast res inactive, TDP-43 yeast inh 16% and TSG101-PTAP inh -10%.
`COCC(=O)Nc1nc2ccccc2s1` gave FUS yeast rescue inactive, aSyn yeast inh -3%, Abeta yeast res inactive, TDP-43 yeast inh -11% and TSG101-PTAP inh -3%.
For O=C1N(CCCl)c2ccc(Br)cc2C12OCCO2 the results were FUS yeast rescue inactive, aSyn yeast inh 3%, Abeta yeast res inactive, TDP-43 yeast inh 10µM* and TSG101-PTAP inh -2%.
For CC(=O)Nc1ccc(-c2ccnc3c2CC(C)(C(=O)Nc2ccc(Cl)c(C(F)(F)F)c2)O3)cc1 (configuration not stated) the results were FUS yeast rescue inconclusive, aSyn yeast inh -35%, Abeta yeast res inactive and TDP-43 yeast inh 35µM*.
`COc1ccc(C(C)C)cc1S(=O)(=O)NCCc1c(C)[nH]c2ccc(C)cc12` gave FUS yeast rescue inconclusive, Abeta yeast res inactive and TDP-43 yeast inh inconclusive.
`COc1ccccc1CNC(=O)COc1ccc(Br)c(C)c1` gave FUS yeast rescue inactive, aSyn yeast inh 15%, Abeta yeast res inactive, TDP-43 yeast inh 18µM* and TSG101-PTAP inh -9%.
CC(=O)N1CCc2cc(CNS(=O)(=O)c3ccc(Cl)s3)ccc21 was read as FUS yeast rescue inactive, Abeta yeast res inactive and TDP-43 yeast inh inconclusive.
For COc1ccc(OCC(O)CNc2ccc(Br)cc2)cc1 (configuration not stated) the results were FUS yeast rescue inactive, aSyn yeast inh 21%, Abeta yeast res inactive, TDP-43 yeast inh 11µM* and TSG101-PTAP inh -1%.
`CCN(C(=O)CSc1nc2ccccc2n1CC(=O)Nc1ccccc1C)c1ccccc1` gave FUS yeast rescue inactive, Abeta yeast res inactive and TDP-43 yeast inh 6%.
`Cc1cc(Nc2cccc(Cl)c2)nc2ccc(NC(=O)Cc3cccc(C(F)(F)F)c3)cc12` gave FUS yeast rescue inconclusive, Abeta yeast res inactive and TDP-43 yeast inh 16µM*.
O=C(OCc1cn(Cc2cccc(C(F)(F)F)c2)nn1)N1CCOCC1 was read as FUS yeast rescue inactive.
`Cc1sc2ncn(CC(=O)N3CCN(c4ccc(F)cc4)CC3)c(=O)c2c1S(=O)(=O)N1CCC(C)CC1` gave FUS yeast rescue inactive, Abeta yeast res inactive and TDP-43 yeast inh 3%.
CN(C)c1ccc(/C=C/c2ccnc3c(N)cccc23)cc1 was read as aSyn yeast inh -9%.
CC(C)CC(COCc1cccc(C(F)(F)F)c1)N1CCN(C(=O)c2cccc(C(F)(F)F)c2)CCC1=O (configuration not stated) was read as FUS yeast rescue inconclusive, aSyn yeast inh 22%, Abeta yeast res inactive, TDP-43 yeast inh 25% and TSG101-PTAP inh -5%.
`COc1ccc(CCCC(=O)NCc2ccccc2)cc1C` gave aSyn yeast inh 9%, Abeta yeast res inactive, TDP-43 yeast inh 18µM* and TSG101-PTAP inh -1%.
Screening S=C1NC(c2cccs2)=CC(c2ccc(Br)cc2)N1 (configuration not stated) returned aSyn yeast inh -6%, Abeta yeast res inactive, TDP-43 yeast inh 20µM* and TSG101-PTAP inh -3%.
`Cc1nc(N2CCN(c3ccccc3)CC2)nc2c1C(=O)CCC2` gave FUS yeast rescue inactive, aSyn yeast inh 23%, Abeta yeast res inactive, TDP-43 yeast inh 13µM* and TSG101-PTAP inh 0%.
`CCCC(=O)c1cc(F)c(N2CCN(CCC#N)CC2)cc1C` gave FUS yeast rescue inactive, aSyn yeast inh 1%, Abeta yeast res inactive, TDP-43 yeast inh 2% and TSG101-PTAP inh -3%.
For CC(=O)OC[C@@H]1CN(Cc2ccccc2)C[C@H](n2cnc3c(N4CCN(c5ccccc5)CC4)ncnc32)O1 the results were FUS yeast rescue inactive, aSyn yeast inh 0%, Abeta yeast res inactive and TDP-43 yeast inh 18µM*.
`O=C(COC(=O)c1cccc(Oc2ccccc2)c1)NCc1ccco1` gave FUS yeast rescue inactive, aSyn yeast inh 16%, Abeta yeast res inconclusive, TDP-43 yeast inh 16µM* and TSG101-PTAP inh -7%.
`Brc1ccc(Oc2nsnc2N2CCOCC2)cc1` gave FUS yeast rescue inactive, aSyn yeast inh -6%, Abeta yeast res inactive, TDP-43 yeast inh 11µM* and TSG101-PTAP inh -6%.
Screening CCCCCn1c(-c2ccc(OC)c(OC)c2)nc2ccccc21 returned FUS yeast rescue inactive, Abeta yeast res inactive and TDP-43 yeast inh 21%.
`COc1ccc2c(-c3ccccc3)cc(SCC(=O)N(C)C)nc2c1` gave FUS yeast rescue inactive, aSyn yeast inh -17%, Abeta yeast res inactive, TDP-43 yeast inh 22µM* and TSG101-PTAP inh -1%.
For O=S(=O)(NCCc1csc(-c2cccnc2)n1)c1cc(F)ccc1F the results were aSyn yeast inh -15%, Abeta yeast res 14µM*, TDP-43 yeast inh inconclusive and TSG101-PTAP inh 0%.
`COc1ccc(Br)c(C(=O)OCC(=O)NC(=O)NC2CCCC2)c1` gave FUS yeast rescue inactive, aSyn yeast inh inconclusive, Abeta yeast res inactive, TDP-43 yeast inh 18µM* and TSG101-PTAP inh -3%.
